Screening results: PubChem BioAssay, Sanford-Burnham Center for Chemical Genomics
CF NFkB block – blocks PAF-induced NF-kB reporter in cystic fibrosis cells; KKLEB NF-kB-GFP reporter, GFP fluorescence overnight; inhibition, % at 5 µM; hit rate 0.86% among 360,000; AID 588850;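 active = at least 50% inhibition at 5 µM, scaled per plate between neutral and stimulator controls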;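 note: PAF is a Pseudomonas aeruginosa culture filtrate used as stimulus; plate controls were PAF-stimulated DMSO wells for no effect and unstimulated DMSO wells for full effect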
KKLEB tox – counter-screen for CF NF-kB inhibitors: cytotoxicity; hit rate 0.36% among 360,000; KKLEB CF airway cells viability, ATPlite luminescence, overnight; stronger effect = lower value; cells stimulated with P. aeruginosa culture filtrate; activity change (cytotoxicity), % at 5 µM; AID 602141;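 active = corrected activity change at or below -50% at 5 µM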
TRAIL sens C8 – sensitizes caspase-8 expressing cells to TRAIL; NB7+C8 cells + TRAIL, ATPlite viability luminescence; inhibition (viability loss, TRAIL sensitization), % at 10 µM; hit rate 1% among 360,000; AID 624354;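 active = compounds causing at least 50% loss of cell viability in the single-dose screen, relative to plate controls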
PPC-1+TRAIL kill – kills PPC-1 cancer cells in the presence of TRAIL; PPC-1 cells + TRAIL, ATPLite viability luminescence; cell killing (% activity), % at 4 µM or 5 µM; hit rate 0.41% among 220,000; AID 1443;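 active = cell killing above 50% in the first pass at 4 µM, then a duplicate retest at 5 µM averaging 50% or more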;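 note: plate controls were cells with TRAIL plus DMSO for no effect and medium-only wells lacking cells for full effect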
Peg3 prom inh – reduces Peg3 promoter-driven luciferase expression in HeLa; inhibition, % at 20 µM; AID 588405; hit rate 1.7% among 360,000; HeLa PEG-Prom luciferase reporter, luminescence, overnight;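 active = inhibition of at least 50% at 20 µM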
HIF-2a inh – inhibitors of HIF-2a. inhibition, % at 18.8 µM. 786-0 RCC cells HIF-2a reporter, luciferase luminescence, overnight. hit rate 0.72% among 360,000;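 active = inhibition of the luminescence signal of 40% or more relative to plate controls, in a single-dose primary screen at 18.75 µM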
PPC-1 tox – kills PPC-1 cells | PPC-1 viability, ATPlite luminescence, overnight | AID 1447 | hit rate 50% among 1,200 | shares compounds with PPC-1+TRAIL kill | cytotoxicity, % at 5 µM;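 active = reconfirmed compounds whose average cytotoxicity reaches 50% or more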;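 note: 0% = DMSO-treated cells and 100% = wells holding medium but no cells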
* = called active by the depositor; . = no result given. Compounds with a hit are over-represented: about 3.1% of the library has one in this group of screens.

SMILES	CF NFkB block	KKLEB tox	TRAIL sens C8	PPC-1+TRAIL kill	Peg3 prom inh	HIF-2a inh	PPC-1 tox
N/C(=N\OC(=O)c1cccc2ccccc12)c1cccc([N+](=O)[O-])c1	-2	-4	15	2	-66	-38	.
CCCc1nnc(NC(=O)CS(=O)(=O)c2ccc(C)cc2)s1	-4	1	-3	.	15	7	.
Cc1nnc(NC(=O)CC23CC4CC(CC(C4)C2)C3)s1	13	-4	-11	.	-5	-2	.
CSc1ccc(CN2CCC(n3nccc3NC(=O)C3CCOC3)CC2)cc1 (configuration not stated)	1	13	-15	.	12	14	.
COc1ccc(C(O)c2ncc(-c3ccccc3)[nH]2)c(OC)c1 (configuration not stated)	4	4	-8	.	-6	-14	.
COc1ccc(-c2cc(C(=O)OCc3ccccn3)c3ccccc3n2)cc1	-2	-3	21	.	-78	-91	.
CCOC(=O)N1CCN(C(=O)c2nc3ccccc3s2)CC1	8	-2	2	12	-138	-180	-1
COc1cc(/C=C/c2ccc3cccc(OC)c3n2)c(OC(C)=O)c([N+](=O)[O-])c1	20	-14	-2	21	18	9	.
COc1ccc2oc(C(=O)Nc3ccc(C)cn3)c(C)c2c1	2	-15	33	.	-308	-190	.
COc1ccc(/C=C/C(=O)c2c(O)cc(C)oc2=O)c(OC)c1	2	-2	89*	87*	-352	-236	86*
CCOc1ccc(/C=C2\SC(=S)N(CCC(=O)Nc3ccccc3C(=O)O)C2=O)cc1	10	7	9	.	-74	-14	.
C=C[C@]1(C)C[C@@H](OC(=O)CSCCN(CC)CC)[C@]2(C)C(C)CC[C@]3(CCC(=O)[C@H]32)[C@@H](C)[C@@H]1O (some centres not stated)	-12	13	-3	.	-27	-7	.
COc1ccc(C(=O)O/N=C(\N)c2ccccn2)c(OC)c1	-14	-2	62*	45	-28	-78	.
Cc1cc(C)cc(C(O)c2ncc(-c3ccccc3)[nH]2)c1 (configuration not stated)	6	7	-11	.	9	5	.
NNC(=O)c1cc2c(s1)CCCCCC2	6	0	-15	-6	2	13	-1
COc1ccc(N/C=C2\CCc3ccccc3C2=O)cc1	-18	-49	86*	72*	-25	5	72*
Cc1ccc(C=NNC(=O)C(=O)Nc2ccc(Cl)c([N+](=O)[O-])c2)cc1	3	-15	-2	.	6	3	.
Cc1ccc(C)c(-c2nnc(NC(=O)c3ccco3)o2)c1	-29	5	25	.	-1	-18	.
CCOC(=O)N=Nc1c2ccccc2c2nc3no[nH]c3nc12	95*	-65*	96*	83*	108*	-38	81*
CN(C)S(=O)(=O)c1ccc2c(c1)nc(CCC(=O)NCC(=O)Nc1ccc(F)c(F)c1F)n2C	-49	8	5	.	-14	14	.
CCn1c(-c2ccco2)nc2ccccc21	6	-5	9	19	-67	-88	19
CCC(=O)Nc1cc2nn(-c3ccc(C)cc3)nc2cc1C	-6	-32	65*	59*	62*	-40	55*
COc1cc(SC)ccc1C(=O)Nc1ccccn1	-4	-40	77*	68*	-167	-169	66*
N/C(=N\OCc1ccc([N+](=O)[O-])cc1)c1ccccn1	.	.	.	86*	.	.	85*
CC(=O)CSc1nnc(-c2ccc3c(c2)OCO3)o1	-18	2	35	27	-70	-28	31
SMILES	CF NFkB block	KKLEB tox	TRAIL sens C8	PPC-1+TRAIL kill	Peg3 prom inh	HIF-2a inh	PPC-1 tox
CCCNC(=O)c1cc(C2CCCCN2C(=O)OCC(C)C)on1 (configuration not stated)	7	2	-3	.	5	10	.
O=C(NC(c1ccccc1)c1cnccn1)C1CCN(CCOc2ccc(Cl)cc2Cl)CC1 (configuration not stated)	3	-12	-13	.	-6	-2	.
CC(C)(C)c1ccc(C(=O)N2CCNCC2)cc1	1	-10	18	-9	-3	-2	.
CCOc1ccc(C2C(C#N)=C(N)SC(N)=C2C#N)cc1OC	.	.	.	8	.	.	.
CCn1c(/C=C/c2ccccc2)nc2ccccc21	-11	-53*	72*	66*	-137	-175	68*
CC(C)C[C@@H](CN1CCC[C@H]1CN1C(=O)C(=O)NC[C@@H]1Cc1ccccc1)N1C[C@H](Cc2ccccc2)N(CC2CCCCC2)C(=O)C1=O	.	.	17	.	.	-24	.
CC(C)Cc1cc(C(=O)Nc2cccc(O)c2)no1	-14	-9	64*	63*	-60	-262	61*
